Measured values: PubChem BioAssay (Tox21)
Activity calls are given as the source filed them. Calls follow the shape of the full dose curve.

Assay: qHTS assay to identify small molecule agonists of the sonic hedgehog signaling (Shh) pathway (AID 1259368);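 also: NIH/3T3-derived 3T3Gli1-Luc cells carrying a stable Gli1-driven firefly luciferase reporter; nearly all actives have a fitted effect of over 15% in size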
Details: NIH/3T3 Gli1-Luc reporter, luciferase, 24 h, stronger effect = higher value; series mostly up to 92.4 µM; activity change: at the top concentration
Excerpt: National Center for Advancing Translational Sciences [NCATS]
NIH Chemical Genomics Center [NCGC]
U.S. Environmental Protection Agency [EPA]
National Institutes of Environmental Health Sciences [NIEHS]
National Toxicology Program [NTP]
The sonic hedgehog (Shh) pathway is essential for normal embryonic development. Dysregulation of the Shh pathway can cause severe developmental defects in organs. Therefore chemicals that interfere with the pathway are potential developmental toxicants. A cell line designated 3T3Gli1-Luc (DMB/OARSA/CFSAN/FDA, Laurel, MD), a NIH/3T3 derived clone containing stably integrated Gli1-Luc reporter is used to detect chemical interference of the Shh pathway, by changes in the expression of the firefly Luc gene under the control of the Gli1 transcriptional response element. This cell line was used to screen Tox21 libraries for identifying and prioritizing the potential developmental toxicants that interfere Shh pathway.
3T3 Gli1-Luc cells were dispensed at 2,000 per well in 5uL of culture medium into white solid bottom 1536-well plates (Greiner Bio-One, Monroe, NC) using a Multidrop Combi (Thermo Scientific, Waltham, MA) dispenser. The assay plates were incubated at 37 C and 5% CO2 for 4hr, and then 23nL of compounds dissolved in DMSO and positive control were transferred using a Pintool station (Wako, San Diego, CA). The assay plates were incubated at 37C and 5% CO2 for 24hr. For luciferase read, 4uL of Amplite Luciferase reporter gene assay reagent (AAT Bioquest, Inc. Sunnyvale, CA) was added to each well of the assay plates using Flying Reagent Dispenser (FRD, Aurora Discovery, San Diego, CA) and incubated at room temperature for 30min. The luminescence signal was measured using a ViewLux plate reader (Perkin Elmer, Shelton, CT).
% is scaled to controls: 0 for no effect and ±100 for the full control effect.

Compound | activity change
C=CCC1=C(C)[C@@H](OC(=O)[C@@H]2[C@@H](C=C(C)C)C2(C)C)CC1=O | -12.8% (inactive)
CN1C[C@@H](NS(=O)(=O)N(C)C)C[C@@H]2c3cccc4c3c(cn4C)C[C@H]21 | -0.135% [at 42.5 µM] (inactive)
COP(=S)(OC)Oc1c(Cl)cc(C)cc1Cl | 0.847% (inactive)
CN1C(=S)CN=C(c2ccccc2)c2cc(Cl)ccc21 | -1.19% [at 42.5 µM] (inactive)
C#CCN1C(=O)COc2cc(F)c(N3C(=O)C4=C(CCCC4)C3=O)cc21 | -0.955% (inactive)
COc1cc(OC)nc(NC(=O)NS(=O)(=O)c2ncccc2OCC(F)(F)F)n1 | 0.601% (inactive)
O=S(=O)(O)C(F)(F)C(F)(F)C(F)(F)C(F)(F)C(F)(F)C(F)(F)F | -0.0539% (inactive)
O=C(Cc1ccccc1)OCc1ccccc1 | -0.265% (inactive)
CC1=C(C(=O)O)N2C(=O)[C@@H](N)[C@H]2SC1 | 0.0682% [at 18.9 µM] (inactive)
N#CCCC#N | 1.31% (inactive)
O=[N+]([O-])c1cccc(O)c1 | -1.86% (inactive)
CCC(=O)c1ccccc1 | -0.226% (inactive)
O=[N+]([O-])c1cccc2cccnc12 | 2.1% (inactive)
CCOP(=S)(OCC)Oc1nc(Cl)n(C(C)C)n1 | 0.458% (inactive)
O=C1OC(=O)C2C1C1(Cl)C(Cl)=C(Cl)C2(Cl)C1(Cl)Cl (stereo not given) | -0.0922% (inactive)
COC(=O)C1=CCCN(C)C1 | -0.234% [at 42.5 µM] (inactive)
ClC(Cl)Br | 0.19% (inactive)
Nc1cc(Cl)ccc1O | -20.7% (inactive)
Cc1nnc2n1-c1sc(CCC(=O)N3CCOCC3)cc1C(c1ccccc1Cl)=NC2 | -1.41% [at 42.5 µM] (inactive)
CCc1cc2c(s1)-n1c(C)nnc1CN=C2c1ccccc1Cl | -2.04% [at 42.5 µM] (inactive)

Compound | activity change
[Cl][Sn]([Cl])([Cl])[Cl] | 0.48% (inactive)
NC(=O)c1cc([N+](=O)[O-])cc([N+](=O)[O-])c1 | 2.13% [at 42.5 µM] (inactive)
CCS(=O)(=O)C(C)(C)S(=O)(=O)CC | 0.0882% [at 42.5 µM] (inactive)
c1cc2c(c(N3CCNCC3)c1)OCCO2 | -1.65% [at 42.5 µM] (inactive)
COc1cccc2c1cc([N+](=O)[O-])c1c(C(=O)O)cc3c(c12)OCO3 | -21.3% (inactive)
COc1ccc2c(c1OC)CN1CCc3cc4c(cc3C1C2)OCO4 (stereo not given) | 1.88% [at 42.5 µM] (inactive)
CCOC(=O)/C=C(C)/C=C/C[C@@H](C)CCCC(C)C | 0.869% (inactive)
N#CCBr | -0.226% (inactive)
COP(N)(=S)Oc1ccccc1C(=O)OC(C)C (stereo not given) | -0.179% (inactive)
N#Cc1c(Cl)cccc1Cl | -1.99% (inactive)
CC(C)CC(N(C)C)C1(c2ccc(Cl)cc2)CCC1 (stereo not given) | 0.0749% [at 42.5 µM] (inactive)
COc1ccc(C(=O)N2CCCC2=O)cc1 | -0.267% [at 42.5 µM] (inactive)
COC(=O)c1c(C(F)F)nc(C(F)(F)F)c(C2=NCCS2)c1CC(C)C | 0.579% (inactive)
O=C1CN=C(c2ccccc2)c2cc([N+](=O)[O-])ccc2N1 | -0.748% [at 42.5 µM] (inactive)
CNC(=O)Oc1ccc(N(C)C)c(C)c1 | 0.637% (inactive)
CC(C1CC1)C(O)(Cn1cncn1)c1ccc(Cl)cc1 (stereo not given) | 0.238% (inactive)
CC(C)(C)C(=O)C(Oc1ccc(Cl)cc1)n1cncn1 (stereo not given) | 1.01% (inactive)
CC(N)=S | 0.115% (inactive)
OCCBr | -1.13% (inactive)
CCOC(=O)NC(=S)Nc1ccccc1NC(=S)NC(=O)OCC | 7.34% (inactive)
